According to PubChem BioAssay (Tox21):
Several values for one entry are separate records, joined by “and”; a condition that tells them apart may be missing. Identical values can stand only once. Results filed as inconclusive are left out. Entries that show only a call come without a potency. Some structures have more than one record in an assay (separate samples or runs), and their calls can disagree. Activity calls are given as the source filed them. Unless noted, the call rests on the fitted dose curve; in most records, active means well fitted curve in the direction sought with a large enough effect in the repeat runs; inconclusive means weak or mixed curves; inactive means no such curve, though single readings can be large; an effect the other way counts as inactive or inconclusive.

What was measured:
[1] = qHTS assay to identify small molecule antagonists of the progesterone receptor (PR) signaling pathway - cell viability counter screen (AID 1346798); further: series mostly up to about 92 µM; nearly all actives have a fitted effect of over 50% in size
Method in brief: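 Same-well multiplex: after 16 hr at 37C with compound and R5020 stimulation, HEK293T cells carrying a UAS-bla reporter received LiveBLAzer substrate (2 hr RT), then CellTiter-Glo (30 min RT) for luminescent viability.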

[2] = qHTS assay to identify small molecule agonists of the progesterone receptor (PR) signaling pathway - cell viability counter screen (AID 1346799; calls by dose curve; further: nearly all actives have a fitted effect of over 45% in size)
Method in brief: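 Counter screen for cytotoxicity: compound-treated PR-UAS-bla HEK293T cells (16 hr, 37C, 5% CO2) were assayed with CellTiter-Glo, luminescence measured after 30 min at room temperature.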

[3] = qHTS assay to identify small molecule antagonists of the TGF-beta/Smad signaling pathway - cell viability counter screen (AID 1346824); further: nearly all actives have a fitted effect of over 50% in size
Method in brief: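 SBE-bla HEK 293T cells, incubated overnight, then compound plus 0.25 ng/mL TGF-beta1 (stock added) for 5 hr at 37 C. Viability was read in the same wells by CellTiter-Glo luminescence after 30 min at room temperature.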

[4] = qHTS assay to identify small molecule agonists of the TGF-beta/Smad signaling pathway - cell viability counter screen (AID 1346829); further: top concentration of the series differs between compounds; nearly all actives have a fitted effect of over 45% in size
Method in brief: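 Cytotoxicity counter screen: CellTiter-Glo luminescence (30 min, room temperature) measured in the SBE-bla HEK 293T reporter wells after 5 hr compound treatment at 37 C and the 2 hr substrate step.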

[5] = qHTS assay to identify small molecule agonists of the TGF-beta/Smad signaling pathway (AID 1346859; active means well fitted activation curve with a large enough effect in the signal ratio in the repeat runs, not every such curve was filed as active; the % refers to the signal ratio; further: series mostly up to about 77 µM)
Method in brief: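 Smad-responsive beta-lactamase reporter cells (HEK 293T) received compounds from DMSO stocks after overnight attachment, were incubated 5 hr, then treated 2 hr with FRET substrate before dual-emission fluorescence measurement (405 nm excitation).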

[6] = target: Thyrotropin-releasing hormone receptor (Homo sapiens) (UniProt P34981); test: qHTS assay to identify small molecule antagonists of the thyrotropin-releasing hormone receptor (TRHR) signaling pathway (AID 1346877; active means well fitted inhibition curve with a large enough effect in the repeat runs, not every such curve was filed as active; further: series mostly up to about 51 µM)
Method in brief: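 Human TRHR in HEK293 cells; inhibition of the intracellular calcium rise triggered by 1 nM TRH was followed by fluorescence over 3 min. Compounds were run at 15 concentrations, three replicates each.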

[7] = target: Thyrotropin-releasing hormone receptor (Homo sapiens) (UniProt P34981); test: qHTS assay to identify small molecule agonists of the thyrotropin-releasing hormone receptor (TRHR) signaling pathway (AID 1346891; calls by dose curve;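 further: HEK293 cells expressing TRHR with calcium dye readout; series mostly up to about 58 µM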)
Method in brief: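 Agonist-mode calcium mobilisation screen: TRHR-transfected HEK293 cells cultured overnight (18 h), dye-loaded for 2 h at 37 °C, exposed to compounds, and monitored by fluorescence for 3 min.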

[8] = Human pregnane X receptor (PXR) small molecule agonists, qHTS cell viability counter screen (AID 1346977); further: nearly all actives have a fitted effect of over 50% in size; further: potency means the concentration at half of the fitted maximal effect
Method in brief: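 Measures live-cell protease fluorescence (CellTiter-Fluor) in PXR-Luc HepG2 cells treated 24hr with compounds at 37C. Cells had 5hr to attach before pin transfer of DMSO solutions.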

[9] = Caspase-3/7 induction in HepG2 cells by small molecules, qHTS assay (AID 1346978); further: nearly all actives have a fitted effect of over 15% in size; further: potency means the concentration at half of the fitted maximal effect
Method in brief: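 Wild-type HepG2 cells, 2,000/well, settled 5 hr at 37 C and 5% CO2, then compound-treated for 17 hr; caspase-3/7 activity read by luminescent Caspase-Glo 3/7 after 30 min at room temperature.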

[10] = Caspase-3/7 induction in CHO-K1 cells by small molecules, qHTS cell viability counter screen (AID 1346979); further: nearly all actives have a fitted effect of over 35% in size; further: potency means the concentration at half of the fitted maximal effect
Method in brief: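 In the same wells as the caspase read, viability of compound-treated wild-type CHO-K1 cells was assessed using CellTiter-Fluor, added after 16hr at 37C and measured by fluorescence following 1hr further incubation.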

[11] = Caspase-3/7 induction in CHO-K1 cells by small molecules, qHTS assay (AID 1346980); further: nearly all actives have a fitted effect of over 15% in size
Method in brief: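 Wild-type CHO-K1 cells exposed to compounds for 17hr at 37 C, 5% CO2. Caspase-3/7 activity then measured by Caspase-Glo 3/7 luminescence after 30min at room temperature.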

[12] = Caspase-3/7 induction in HepG2 cells by small molecules, qHTS cell viability counter screen (AID 1346981); further: nearly all actives have a fitted effect of over 30% in size; further: potency means the concentration at half of the fitted maximal effect
Method in brief: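 The parent HepG2 line is plated at 2,000 cells per well and rested 5 hr before compound pinning from DMSO stocks. Following a 16-hr treatment at 37 C, a fluorogenic live-cell substrate (CellTiter-Fluor) reports viability after 1 hr.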

[13] = target: Nuclear receptor subfamily 1 group I member 2 (Homo sapiens) (UniProt O75469); test: Human pregnane X receptor (PXR) small molecule agonists, qHTS assay (AID 1346982); further: nearly all actives have a fitted effect of over 35% in size; further: potency means the concentration at half of the fitted maximal effect
Method in brief: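 After plating in 5% charcoal-stripped FBS and a 5 hr rest, PXR-Luc HepG2 cells received compounds in DMSO. Following 24 hr at 37 C, ONE-Glo was added and light output read.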

[14] = target: Nuclear receptor subfamily 1 group I member 2 (Rattus norvegicus) (UniProt Q9R1A7); test: Rat pregnane X receptor (rPXR) activation by small molecules, qHTS assay (AID 1346983); conditions: rPXR luciferase reporter cells, One-Glo luminescence, 24 h; max activation: stronger effect = higher value; further: nearly all actives have a fitted effect of over 20% in size
Method in brief: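 Cell-based rPXR activation assay: rPXR cells, 2,000 per well, rested 5hr at 37 C, then exposed to compounds in DMSO for 24 hr at 37 C. Luciferase activity read by One-Glo luminescence after 30 min at room temperature.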

[15] = target: Nuclear receptor subfamily 1 group I member 2 (Homo sapiens) (UniProt O75469); test: Human pregnane X receptor (PXR) activation by small molecules, qHTS assay (AID 1346985); further: nearly all actives have a fitted effect of over 40% in size
Method in brief: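 DPX-2 cells (HepG2 co-transfected with a PXR response element and a CYP3A4-promoter luciferase construct) were seeded at 2,000 per well, rested 5 hr at 37C, then exposed to DMSO-dissolved compounds for 24 hr. Activation was read as luciferase luminescence.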

[16] = target: Cytochrome P450 2D6 (Homo sapiens) (UniProt P10635); test: Cytochrome P450 Family 2 Subfamily D Member 6 (CYP2D6) small molecule antagonists: luciferase reporter qHTS assay (AID 1671196); further: series mostly up to about 120 µM; nearly all actives have a fitted effect of over 50% in size
Method in brief: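 Quantitative HTS of Tox21 chemicals against CYP2D6 using a luminescent proluciferin substrate. After NADPH addition, 1 h room-temperature reaction; luminescence recorded 20 min post detection reagent.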

[17] = target: Cytochrome P450 2C19 (Homo sapiens) (UniProt P33261); test: Cytochrome P450 Family 2 Subfamily C Member 19 (CYP2C19) small molecule antagonists: luciferase reporter qHTS assay (AID 1671197); further: nearly all actives have a fitted effect of over 65% in size; further: potency means the concentration at half of the fitted maximal effect
Method in brief: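 Luminescent readout of CYP2C19 activity: luciferin product detected 20 min after adding detection reagent. Before that, compound and enzyme-substrate mix preincubated 10 min at room temperature; NADPH-regenerating system started a 1 h, 37C reaction. Ketoconazole as positive control.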

[18] = target: Cytochrome P450 2C9 (Homo sapiens) (UniProt P11712); test: Cytochrome P450 Family 2 Subfamily C Member 9 (CYP2C9) small molecule antagonists: luciferase reporter qHTS assay (AID 1671198)
Method in brief: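 P450-Glo proluciferin substrate with CYP2C9 enzyme; 10 min RT preincubation, then NADPH regeneration 1 h at 37C; luciferin detection reagent 20 min RT, luminescence in relative luminescence units.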

[19] = target: Progesterone receptor (Homo sapiens) (UniProt P06401); test: qHTS assay to identify small molecule antagonists of the progesterone receptor (PR) signaling pathway (AID 1346795; active means well fitted inhibition curve with a large enough effect in the signal ratio in the repeat runs, not every such curve was filed as active; the % refers to the signal ratio)
Method in brief: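 HEK293T PR-UAS-bla reporter cells in charcoal-stripped serum (2%) received compound after a 6 hr settling period, followed by R5020 agonist at 1 nM final; 16 hr incubation preceded the FRET substrate step and fluorescence measurement.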

Sequence of Nuclear receptor subfamily 1 group I member 2 (Homo sapiens) (O75469 whole entry, looked up): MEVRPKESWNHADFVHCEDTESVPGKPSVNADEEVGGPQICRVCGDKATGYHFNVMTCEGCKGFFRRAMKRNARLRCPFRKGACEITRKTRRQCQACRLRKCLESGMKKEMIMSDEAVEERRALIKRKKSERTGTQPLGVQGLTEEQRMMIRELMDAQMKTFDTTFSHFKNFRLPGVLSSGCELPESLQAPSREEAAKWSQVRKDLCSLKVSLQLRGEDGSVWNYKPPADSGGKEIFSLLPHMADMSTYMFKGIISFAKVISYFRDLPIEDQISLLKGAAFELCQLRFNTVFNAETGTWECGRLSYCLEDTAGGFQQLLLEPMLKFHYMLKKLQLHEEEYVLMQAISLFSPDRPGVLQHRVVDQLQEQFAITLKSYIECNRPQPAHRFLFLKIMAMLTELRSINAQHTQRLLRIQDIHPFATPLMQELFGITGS
Sequence of Nuclear receptor subfamily 1 group I member 2 (Rattus norvegicus) (Q9R1A7 whole entry, looked up): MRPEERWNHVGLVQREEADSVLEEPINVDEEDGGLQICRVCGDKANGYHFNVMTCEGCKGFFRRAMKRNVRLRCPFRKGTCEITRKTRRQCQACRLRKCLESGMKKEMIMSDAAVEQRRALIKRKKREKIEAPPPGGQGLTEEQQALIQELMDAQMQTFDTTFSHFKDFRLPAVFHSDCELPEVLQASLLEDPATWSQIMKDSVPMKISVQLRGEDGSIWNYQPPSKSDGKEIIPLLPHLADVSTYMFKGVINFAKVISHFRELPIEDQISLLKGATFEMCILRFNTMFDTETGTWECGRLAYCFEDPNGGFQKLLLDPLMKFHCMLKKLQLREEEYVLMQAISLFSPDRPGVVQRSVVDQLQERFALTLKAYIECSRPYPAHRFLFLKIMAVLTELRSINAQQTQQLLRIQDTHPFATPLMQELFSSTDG
Sequence of Cytochrome P450 2C19 (Homo sapiens) (P33261 whole entry, looked up): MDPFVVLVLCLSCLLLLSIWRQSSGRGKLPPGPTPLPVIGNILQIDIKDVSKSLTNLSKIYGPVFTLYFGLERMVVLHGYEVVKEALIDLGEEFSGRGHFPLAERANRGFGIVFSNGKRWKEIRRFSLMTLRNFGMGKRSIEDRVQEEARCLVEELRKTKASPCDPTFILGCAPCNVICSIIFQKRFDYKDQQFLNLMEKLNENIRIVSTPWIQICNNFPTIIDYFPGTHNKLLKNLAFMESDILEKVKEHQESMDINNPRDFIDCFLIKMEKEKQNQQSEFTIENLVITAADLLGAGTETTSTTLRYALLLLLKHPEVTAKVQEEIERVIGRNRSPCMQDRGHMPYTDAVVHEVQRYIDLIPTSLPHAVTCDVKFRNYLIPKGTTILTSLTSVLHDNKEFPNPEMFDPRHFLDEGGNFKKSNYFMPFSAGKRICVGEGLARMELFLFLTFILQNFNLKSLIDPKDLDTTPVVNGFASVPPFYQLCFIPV
Sequence of Progesterone receptor (Homo sapiens) (P06401 whole entry, looked up): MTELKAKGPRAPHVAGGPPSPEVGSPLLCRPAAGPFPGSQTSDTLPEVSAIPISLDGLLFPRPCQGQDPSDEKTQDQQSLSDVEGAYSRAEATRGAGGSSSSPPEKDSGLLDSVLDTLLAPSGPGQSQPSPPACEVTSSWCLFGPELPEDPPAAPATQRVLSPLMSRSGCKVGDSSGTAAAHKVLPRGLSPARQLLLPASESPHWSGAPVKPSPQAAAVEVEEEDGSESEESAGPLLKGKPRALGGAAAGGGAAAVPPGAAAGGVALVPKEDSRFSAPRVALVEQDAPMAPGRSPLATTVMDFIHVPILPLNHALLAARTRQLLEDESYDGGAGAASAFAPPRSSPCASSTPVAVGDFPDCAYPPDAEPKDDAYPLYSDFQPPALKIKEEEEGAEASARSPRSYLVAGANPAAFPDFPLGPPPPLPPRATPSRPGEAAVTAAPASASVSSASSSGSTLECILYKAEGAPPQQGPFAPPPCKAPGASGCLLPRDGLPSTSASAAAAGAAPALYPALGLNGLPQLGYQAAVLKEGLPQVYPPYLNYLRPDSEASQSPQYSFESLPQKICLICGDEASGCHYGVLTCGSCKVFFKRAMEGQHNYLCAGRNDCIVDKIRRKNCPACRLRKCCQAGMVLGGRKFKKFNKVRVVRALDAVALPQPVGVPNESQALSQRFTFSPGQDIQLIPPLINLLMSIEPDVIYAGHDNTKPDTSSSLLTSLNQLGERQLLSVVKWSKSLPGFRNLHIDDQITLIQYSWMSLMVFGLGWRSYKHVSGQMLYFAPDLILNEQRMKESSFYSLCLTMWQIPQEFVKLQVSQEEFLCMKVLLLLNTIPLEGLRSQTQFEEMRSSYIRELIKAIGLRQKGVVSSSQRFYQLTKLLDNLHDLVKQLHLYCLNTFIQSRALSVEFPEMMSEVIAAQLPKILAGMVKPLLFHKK
Sequence of Cytochrome P450 2C9 (Homo sapiens) (P11712 whole entry, looked up): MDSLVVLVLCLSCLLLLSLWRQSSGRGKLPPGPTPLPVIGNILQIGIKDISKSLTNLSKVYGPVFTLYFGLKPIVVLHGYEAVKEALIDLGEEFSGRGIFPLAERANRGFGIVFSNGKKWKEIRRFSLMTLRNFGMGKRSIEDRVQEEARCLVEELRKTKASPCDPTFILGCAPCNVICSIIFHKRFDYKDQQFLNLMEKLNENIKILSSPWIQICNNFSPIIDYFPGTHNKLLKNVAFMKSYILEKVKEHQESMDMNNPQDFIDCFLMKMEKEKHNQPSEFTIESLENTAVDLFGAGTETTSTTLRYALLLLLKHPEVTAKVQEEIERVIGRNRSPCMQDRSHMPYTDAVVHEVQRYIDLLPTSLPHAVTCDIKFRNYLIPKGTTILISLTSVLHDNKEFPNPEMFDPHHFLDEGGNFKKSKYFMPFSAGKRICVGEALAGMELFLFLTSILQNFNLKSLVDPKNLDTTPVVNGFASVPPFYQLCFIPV
Sequence of Cytochrome P450 2D6 (Homo sapiens) (P10635 whole entry, looked up): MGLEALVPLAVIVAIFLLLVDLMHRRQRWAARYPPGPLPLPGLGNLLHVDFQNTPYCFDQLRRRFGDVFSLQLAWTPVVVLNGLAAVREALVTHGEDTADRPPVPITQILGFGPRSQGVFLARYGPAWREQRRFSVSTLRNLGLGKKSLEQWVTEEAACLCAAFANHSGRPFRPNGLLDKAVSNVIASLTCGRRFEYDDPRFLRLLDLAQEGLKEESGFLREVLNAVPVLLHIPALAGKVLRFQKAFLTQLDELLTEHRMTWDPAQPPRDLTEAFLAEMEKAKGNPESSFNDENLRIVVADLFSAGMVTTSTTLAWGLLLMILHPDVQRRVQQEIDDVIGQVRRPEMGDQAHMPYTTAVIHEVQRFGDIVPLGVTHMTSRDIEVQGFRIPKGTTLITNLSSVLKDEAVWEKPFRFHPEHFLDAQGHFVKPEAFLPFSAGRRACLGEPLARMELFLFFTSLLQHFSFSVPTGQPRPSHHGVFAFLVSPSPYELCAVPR
Sequence of Thyrotropin-releasing hormone receptor (Homo sapiens) (P34981 whole entry, looked up): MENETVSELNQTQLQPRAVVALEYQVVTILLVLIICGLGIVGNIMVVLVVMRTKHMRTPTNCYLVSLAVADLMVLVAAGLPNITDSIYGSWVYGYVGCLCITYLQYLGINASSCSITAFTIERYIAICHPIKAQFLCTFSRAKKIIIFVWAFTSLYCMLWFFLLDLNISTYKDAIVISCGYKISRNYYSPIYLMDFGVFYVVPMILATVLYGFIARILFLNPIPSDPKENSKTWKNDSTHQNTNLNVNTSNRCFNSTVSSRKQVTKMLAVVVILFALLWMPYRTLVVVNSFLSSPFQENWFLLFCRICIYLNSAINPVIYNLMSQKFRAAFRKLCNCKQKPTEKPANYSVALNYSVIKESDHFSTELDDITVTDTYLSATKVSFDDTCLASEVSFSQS

Row | Compound | Potency [1] | Potency [2] | Potency [3] | Potency [4] | outcome [5] | outcome [6] | Potency [7] | Potency [8] | Potency [9] | Potency [10] | outcome [11] | Potency [12] | Potency [13] | max activation [14] | Potency [15] | Potency [16] | Potency [17] | Potency [18] | Potency [19]
1 | CCN1CCCC1=O | inactive | inactive | inactive | inactive | inactive | inactive | inactive | inactive | inactive | inactive | inactive | inactive | inactive | 3.15% (inactive) | inactive | inactive | inactive | inactive | 
2 | Cc1c(N(C)C)c(=O)n(-c2ccccc2)n1C | inactive | inactive | inactive | inactive | inactive |  |  | inactive | inactive | inactive | inactive | inactive | 55.4 µM (active) and inactive |  |  | inactive | 32.2 µM (active) and inactive | inactive | inactive
3 | O=[N+]([O-])c1ccc(O)cc1 | inactive | inactive | inactive | inactive | inactive |  |  | 44.7 µM (active) and 48.6 µM (active) | inactive | 56.6 µM (active) and 54.5 µM (active) and 48.6 µM (active) | inactive | 56.6 µM (active) and 61.1 µM (active) and 54.5 µM (active) | inactive |  |  | inactive | 33 µM (active) | inactive | inactive
4 | C[C@]12C=CC(=O)C=C1CC[C@@H]1[C@@H]2C(=O)C[C@@]2(C)[C@H]1CC[C@]2(O)C(=O)CO | inactive | inactive | inactive | inactive | inactive |  |  | inactive | inactive |  | inactive | inactive |  |  |  |  |  |  | 
5 | C#C[C@]1(O)CC[C@H]2[C@@H]3CCc4cc(O)ccc4[C@H]3CC[C@@]21C |  |  | inactive | inactive | inactive | inactive | inactive | inactive | 21.5 µM (active) and inactive | 54.1 µM (active) and 54.5 µM (active) | inactive | inactive |  | 10.3% (inactive) |  | inactive | 7.05 µM (active) and 10 µM (active) and 13.8 µM (active) |  | 
6 | CC(O)COc1ccccc1 (stereo not drawn) | inactive | inactive | inactive | inactive | inactive |  |  | inactive | inactive | inactive | inactive | inactive | inactive | -1.1% (inactive) | inactive | inactive | inactive | inactive | inactive
7 | COc1ccccc1NC(=O)CC(C)=O | inactive | inactive | inactive | inactive | inactive | inactive | inactive | inactive | inactive | inactive | inactive | inactive | 61.1 µM (active) |  |  | inactive | 78.5 µM (active) and inactive | inactive | inactive
8 | CCOCCO | inactive | inactive | inactive | inactive | inactive | inactive | inactive | inactive | inactive | inactive | inactive | inactive | inactive |  |  | inactive | inactive | inactive | inactive
9 | O=C1CCCCCN1 | inactive | inactive | inactive | inactive | inactive |  |  | 7.08 µM (active) and inactive | inactive | 1.73 µM (active) and inactive | inactive | inactive | inactive |  |  | inactive | 40 µM (active) and inactive | inactive | inactive
10 | Cc1cccc2ccccc12 | inactive | inactive | inactive | inactive | inactive | inactive | inactive | inactive | inactive | inactive | inactive | inactive | inactive |  |  | inactive | inactive and 71 µM (active) | inactive | inactive
